# Active and inactive are the calls of the source.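 Rule for the calls: active = z-score of at least 1.8 in each of two replicates, scored against plate mean and spread of sample wells; inactive = the rest.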
# Assay: galactose survival enhancers in mitochondrial complex I cybrids – cell-based, galactose medium, ATP luminescence, primary screen (AID 1645843);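 note: positive z means more ATP and so rescue of galactose-driven cybrid death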
# Conditions: complex I mutant cybrid cells, 72 h, active compounds read high
row,Structure (SMILES),z-score
1,CC(=O)N1CCN(C(=O)c2c(-c3ccccc3)nn(-c3ccccc3)c2C)CC1,-0.38 (inactive)
2,CC(C)(O)c1cn(C2CCN(C(=O)C3CC34CCCC4)CC2)nn1 (stereo not given),-0.475 (inactive)
3,CCCCc1cn(C2CCN(C(=O)C3CCCO3)CC2)nn1 (stereo not given),-0.535 (inactive)
4,Cc1nsc(NC(=O)NC(C)c2ccc(Cl)cc2)n1 (stereo not given),-0.26 (inactive)
5,Cc1c(C(F)(F)F)nc(-c2ccc(CN(C)Cc3ccccn3)cc2)[nH]c1=O,-0.485 (inactive)
6,CC1CCCCN1Cc1ccc(-c2nc(CCn3cccn3)cc(=O)[nH]2)cc1 (stereo not given),-0.245 (inactive)
7,CCCC(C)N(CC)C(=O)c1ccc(C#CC(C)(C)O)o1 (stereo not given),-0.525 (inactive)
8,Cc1nn(C)c(C)c1-c1ccnc(NCc2ccc3nsnc3c2)n1,-0.665 (inactive)
9,Cc1nsc(NC(=O)N2CCC(N)CC2)n1,0.04 (inactive)
10,CCn1ncc(NC(=O)Cn2cc(C)c(-c3ccc(Cl)s3)n2)n1,-0.01 (inactive)
11,Cc1nsc(NC(=O)N2CCCN(c3ccccc3)CC2)n1,-0.19 (inactive)
12,CN(C)C(=O)c1cccnc1-c1ccc2ncccc2c1,-0.545 (inactive)
13,CC1CCCN1C(=O)c1cc(-c2cnn(C(C)C)c2)nc2cc(F)ccc12 (stereo not given),-0.72 (inactive)
14,Cc1cccc(C2CCCN(C(=O)c3cc(C(C)C)no3)C2)c1 (stereo not given),1.05 (inactive)
15,COc1ccc(N2CCN(C(=O)Nc3nc(C)ns3)CC2(C)C)cc1,-0.445 (inactive)
16,CCn1ncc(NC(=O)Cn2ccc(C(=O)OC)n2)n1,-0.44 (inactive)
17,CC[C@H](C)[C@H](N)C(=O)N1CCC(Cn2cc(-c3ccc(F)cc3)nn2)CC1,-0.33 (inactive)
18,Cc1nsc(NC(=O)N2CCN(c3ccccc3)CC2C)n1 (stereo not given),2.15 (active)
19,COc1ccc2c(c1)C=C(CNc1cccnc1)CO2,0.615 (inactive)
20,C=C1C2(C(=O)N3CCC(CCN4CCCC4=O)CC3)CCC(C2)C1(C)C (stereo not given),-0.41 (inactive)

row,Structure (SMILES),z-score
1,CCOc1ccc2ccccc2c1-c1nc2c(cnn2CC)[nH]1,-0.255 (inactive)
2,Clc1ccc(C(Cn2ccnc2)OCc2csc3c(Cl)cccc23)c(Cl)c1 (stereo not given),0.155 (inactive)
3,CCC(CC)(CCC#N)CNC1COC2(CCCCC2)C1 (stereo not given),-0.53 (inactive)
4,COc1ccc(CCC(C)NC2CC(C)(C)NC(C)(C)C2)cc1 (stereo not given),-0.505 (inactive)
5,COc1ccccc1C(=O)N1CCN(C(=O)c2nc3ccccc3c(=O)[nH]2)CC1,0.365 (inactive)
6,CC(C)c1cc(C(=O)N2CCCC(c3ccc(Cl)cc3)C2)on1 (stereo not given),0.165 (inactive)
7,O=C(C1CCCCCC1)N1CCC(n2cc(-c3ccccn3)nn2)CC1,-0.545 (inactive)
8,CC(CCCC(C)(C)O)CCN1CCC(N(C)CCO)CC1 (stereo not given),-0.505 (inactive)
9,CCCCC(CC)CN1CCc2[nH]nc(C3CC3)c2C1 (stereo not given),-0.03 (inactive)
10,CC(C)CN1CCN(c2ccc(C(F)(F)F)cn2)C(C)C1=O (stereo not given),-0.56 (inactive)
11,O=c1c2ccc(C(F)(F)F)cc2ncn1CCC1CCCCN1C1CCCC1 (stereo not given),-0.69 (inactive)
12,CCCCc1cn(C2CCN(C(=O)C3CC3(CC)CC)CC2)nn1 (stereo not given),0.39 (inactive)
13,Cc1nsc(NC(=O)N2CCCCC2c2ccc(F)cc2)n1 (stereo not given),-0.445 (inactive)
14,CCCN1CCC(NCC(CC)(CC)CCC#N)CC1,-0.565 (inactive)
15,COc1ccc(CC(=O)NCc2cccc(SC)c2)cc1,0.19 (inactive)
16,COCc1cn(CC2CCN(C(=O)CC3CCCCCC3)CC2)nn1,-0.465 (inactive)
17,O=C(C1CCCCCC1)N1CCC(Cn2cc(CCCO)nn2)CC1,-0.325 (inactive)
18,CC(C)c1ncc(C(=O)N2CCC(n3cc(-c4ccccn4)nn3)CC2)cn1,0.26 (inactive)
19,O=c1c2cccc(F)c2ncn1CCC1CCCCN1C1CCCC1 (stereo not given),-0.825 (inactive)
20,Cc1nc(C(=O)N(Cc2cccnc2)Cc2ccc3c(c2)OCO3)cs1,-0.675 (inactive)
